# Results reported in ChEMBL document CHEMBL3988442, “University of Dundee, Small-Polar-MMV Screening Library” (2021).
# In all, about 67,000 compounds went through this assay and about 300 (0.45%) showed an effect of 50% or more. The list comes from a sample in which strong results are over-represented; it also holds similar structures and randomly drawn compounds.
# Target: Polyketide synthase Pks13 (Mycobacterium tuberculosis (strain ATCC 25618 / H37Rv)) (UniProt I6X8D2)
# Experiment: Mycobacterium tuberculosis Polyketide synthase 13 Thioesterase (PKS13)
# Format: functional
# Design: scale not given: in the data most compounds retested in dose-response had high values
# Settings: 30 µM
# Chain of Polyketide synthase Pks13 (Mycobacterium tuberculosis (strain ATCC 25618 / H37Rv)) (I6X8D2 whole entry): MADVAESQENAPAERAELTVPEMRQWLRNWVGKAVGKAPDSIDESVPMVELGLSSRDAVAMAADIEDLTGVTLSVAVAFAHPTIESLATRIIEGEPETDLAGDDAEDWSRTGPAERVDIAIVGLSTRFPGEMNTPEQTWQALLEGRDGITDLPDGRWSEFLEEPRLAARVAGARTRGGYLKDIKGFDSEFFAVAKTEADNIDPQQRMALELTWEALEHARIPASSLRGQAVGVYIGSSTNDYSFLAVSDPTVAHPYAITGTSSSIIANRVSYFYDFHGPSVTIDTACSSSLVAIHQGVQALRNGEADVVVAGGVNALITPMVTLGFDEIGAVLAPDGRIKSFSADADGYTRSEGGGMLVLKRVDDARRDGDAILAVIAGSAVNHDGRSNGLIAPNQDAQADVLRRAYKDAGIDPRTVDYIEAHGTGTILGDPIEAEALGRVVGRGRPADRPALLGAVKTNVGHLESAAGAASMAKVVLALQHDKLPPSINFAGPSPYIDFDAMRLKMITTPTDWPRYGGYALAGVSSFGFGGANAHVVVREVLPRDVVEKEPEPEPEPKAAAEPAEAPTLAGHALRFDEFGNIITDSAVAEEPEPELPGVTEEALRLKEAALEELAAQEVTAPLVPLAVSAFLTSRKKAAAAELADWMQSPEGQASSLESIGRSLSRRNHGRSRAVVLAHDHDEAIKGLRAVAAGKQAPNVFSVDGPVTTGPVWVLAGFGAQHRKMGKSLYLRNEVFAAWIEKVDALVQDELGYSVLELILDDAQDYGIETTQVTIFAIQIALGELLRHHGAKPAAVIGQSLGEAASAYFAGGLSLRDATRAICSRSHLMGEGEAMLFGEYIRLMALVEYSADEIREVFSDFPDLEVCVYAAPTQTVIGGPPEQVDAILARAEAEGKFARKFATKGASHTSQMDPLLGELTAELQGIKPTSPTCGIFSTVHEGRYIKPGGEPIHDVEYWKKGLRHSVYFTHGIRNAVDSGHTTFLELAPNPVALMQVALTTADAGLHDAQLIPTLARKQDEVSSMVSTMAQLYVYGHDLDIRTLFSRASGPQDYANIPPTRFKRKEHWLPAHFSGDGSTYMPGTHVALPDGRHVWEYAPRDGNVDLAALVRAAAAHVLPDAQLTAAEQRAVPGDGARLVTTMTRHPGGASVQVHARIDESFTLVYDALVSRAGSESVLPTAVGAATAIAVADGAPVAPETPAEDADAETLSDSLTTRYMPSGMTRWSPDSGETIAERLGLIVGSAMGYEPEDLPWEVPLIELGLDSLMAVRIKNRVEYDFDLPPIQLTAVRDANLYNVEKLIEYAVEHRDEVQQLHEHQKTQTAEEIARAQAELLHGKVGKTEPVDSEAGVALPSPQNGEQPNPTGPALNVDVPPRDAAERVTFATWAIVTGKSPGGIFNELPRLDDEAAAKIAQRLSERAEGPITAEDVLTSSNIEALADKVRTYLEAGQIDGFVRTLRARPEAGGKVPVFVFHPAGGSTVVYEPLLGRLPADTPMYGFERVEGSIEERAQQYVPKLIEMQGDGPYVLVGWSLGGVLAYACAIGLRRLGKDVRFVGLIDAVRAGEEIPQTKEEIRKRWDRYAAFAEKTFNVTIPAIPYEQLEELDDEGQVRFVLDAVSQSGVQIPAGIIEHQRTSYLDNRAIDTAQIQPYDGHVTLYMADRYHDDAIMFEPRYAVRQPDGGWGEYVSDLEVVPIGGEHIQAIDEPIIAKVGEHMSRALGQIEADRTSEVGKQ
row,Structure (SMILES),Percent Effect [%]
1,CC(O)CN1CCC(CNCc2cccc(C(=O)N(C)C)c2)CC1 (centres undefined),-0.155
2,c1ccc(OCC2C[C@@H]3[C@@H](C2)OCCN3CC2CCOCC2)nc1 (some centres undefined),-0.0246
3,O=C1CO[C@H]2CN(Cc3cccnc3)C[C@H]2N1,0.623
4,Cc1nc(C)n(C2CCCN(C(=O)c3cc4ccccc4n3C)C2)n1 (centres undefined),-20.9
5,CN(C)C(=O)C1CCN(c2cncc(-n3cccn3)n2)CC1,9.49
6,CS(=O)(=O)CCSc1n[nH]c(-c2ccc3c(c2)CCC3)n1,1.98
7,c1ccc2oc(CCCN3CCCCC3Cn3cncn3)nc2c1 (centres undefined),58.4
8,CN(Cc1ccc(N2CCCCC2)cc1)Cc1noc(C(C)(C)C)n1,85.2
9,CCC[C@H]1CN(S(C)(=O)=O)C[C@@H]1NC(=O)Cc1ccc(OC)cc1,-10.8
10,CN1CCCN(c2nccc(-c3c[nH]c4ccc(Br)cc34)n2)CC1,-2.62
11,O=C(c1ccco1)N1C[C@H]2CN(Cc3cccc(F)c3)C(=O)[C@H]2C1,-4.13
12,CC(C)c1n[nH]c(C(=O)Nc2ccccn2)c1Br,-9.25
13,COc1ccc(CCC(C)Nc2cccc(SC)c2)cc1 (centres undefined),65.2
14,Cc1ccc(N2CCC(C(O)Cc3ccccc3)CC2)nn1 (centres undefined),-23.2
15,O=C(NCCc1ccccc1)N1C[C@H]2C[C@H](C(=O)N3CCCC3)[C@@H](C1)O2,-28.3
16,CCOC(=O)[C@@H]1[C@@H](c2ccccc2)CN2CCN(C(=O)C3CC3)C[C@H]12,-34.9
17,CCNS(=O)(=O)c1ccc(C)c(C(=O)N(C)Cc2ccccc2C)c1,-0.166
18,Cc1ccc(N2CC[C@H]3O[C@@H](C(=O)N4CCCCO4)CC[C@H]32)nn1,14.6
19,COc1ccc2nc(C3CC3)cc(C(=O)NCc3ncnn3C)c2c1,-6.17
20,O=C(c1ccoc1)N1CC[C@@H]2O[C@@H](COCc3ccncc3)CC[C@@H]21,-10.6
21,Cc1ncnc2c1CCN(C(=O)c1cccnc1)CC2,-18.2
22,CN(C)S(=O)(=O)N1C[C@@H]2CC[C@H](C1)N(C/C=C/c1ccc(F)cc1)C2,-0.937

row,Structure (SMILES),Percent Effect [%]
1,Cc1ccc(CN2CC[C@H]3OCC[C@@H](C(=O)N4CCCCO4)[C@@H]3C2)o1,16.9
2,Cc1nnc2n1CCN(C(=O)c1cc3cc(F)ccc3[nH]1)C2,-0.338
3,CCc1ccc(CN2CC[C@H]3C[C@H](c4nnc(C)[nH]4)O[C@@H]3C2)o1,32
4,CN(C)C[C@H]1OC[C@@H]2CN(C(=O)NCc3cccnc3)CC[C@@H]21,1.8
5,Cc1cccc(NC(=O)c2[nH]nc(C(C)C)c2Br)n1,73.4
6,NC(=O)c1ccccc1-n1cc(-c2cccc(C(=O)O)c2)cn1,61.5
7,OCC1(CCOc2ccccc2)CCCN(c2ccc(Cl)cn2)C1 (centres undefined),56.5
8,CCc1cccc(NS(=O)(=O)c2cc(C)c(C(=O)O)s2)c1,56.8
9,Nc1nc2c(c(=O)[nH]1)CCN(C(=O)c1cccc3nccnc13)C2,2.77
10,O=C(NC1CC1)[C@@H]1C[C@@H]2CCN(Cc3ccoc3)C[C@@H]2O1,-9.29
11,O=C(Nc1cnc(N2CCOCC2)nc1)c1ccc(C(F)(F)F)cc1,106
12,CN(C)C(=O)COCC1C[C@@H]2OCCN(Cc3ccco3)[C@H]2C1 (some centres undefined),-27.3
13,CC(C)c1ncc2c(n1)CN(CC1CCCCO1)CC2 (centres undefined),-18.6
14,NC(=O)C1CCN(c2nc3nccc(-c4ccccc4)c3c(=O)[nH]2)CC1,-5.28
15,N#Cc1cc(C#N)c(SCCC(=O)Nc2ccc(F)cc2)nc1N,-20.2
16,CC(NC(=O)Nc1cccnc1N1CCCC1)c1nncn1C (centres undefined),56
17,O=C1N(CC2CC2)CCC12CCN(c1ncccn1)CC2,2.59
18,Cc1cc(-c2cnn(CCNC(=O)c3cnn(C)c3)c2C2CC2)on1,-12.5
19,Cc1cc(C)c2cc(CNC(C)C)c3nn(C)c(=O)n3c2c1,52.3
20,CN1CCCC1c1cccc(Cc2ccccc2F)n1 (centres undefined),-56.2
21,CCc1nnc(CNc2ccc(CC(=O)N3CCSCC3)cc2)o1,5.6
22,Cn1cc(CN2C[C@H](Oc3ncccc3F)[C@H]3OCCC[C@H]32)cn1,4.64

row,Structure (SMILES),Percent Effect [%]
1,CN(C)C(=O)c1nc(-c2ccc(S(C)(=O)=O)cc2)c2cnccn12,9.33
2,CNC(=O)c1cc2c(nc1NCC(C)C)CCN(S(=O)(=O)C1CC1)CC2,-13.9
3,CN(C)S(=O)(=O)c1ccc(-c2nc(C#N)c(NC3CC3)o2)o1,73.3
4,O=C(O)c1ccc2ccc(N3CCN(CC4CC4)CC3)n2c1,9.49
5,CC1(NC(=O)Cc2csc(-c3ccccc3Cl)n2)CCS(=O)(=O)C1 (centres undefined),-7.78
6,COCCNC(=O)[C@@H]1CN(c2ncccn2)C[C@H]2OCC[C@H]21,-43.5
7,CCOCCC(=O)N1CCc2cccc(S(=O)(=O)N3CCOCC3)c2C1,59.9
8,COc1ccccc1CN1C(=O)O[C@@H]2CN(c3ccccn3)C[C@@H]21,4.73
9,c1ccc2c(c1)CN(c1ncnc3c1CCNC3)CCO2,-34
10,CN(C)C(=O)CN1C[C@@H]2CC[C@H](C1)N(Cc1ccccc1C#N)C2,6.99
11,Cc1csc(CCNCc2cnc3c(c2)c(C)nn3C)n1,-13.2
12,Cc1cc(C)n(-c2cncc(NCCNC(=O)C(C)C)n2)n1,35.4
13,Cc1cc(C)c2cc(CNC3CCCCC3)c3nn(C)c(=O)n3c2c1,10.2
14,Cc1cccc(C)c1Oc1ncccc1CNC(=O)C1(C)CCCNC1 (centres undefined),-21.7
15,O=C(c1ccncc1)N1C[C@@H]2CC[C@H](C1)N(S(=O)(=O)c1cccnc1)C2,-25.8
16,Nc1nccnc1CC1CCCN(Cc2ccnc3ccccc23)C1 (centres undefined),126
17,Cn1ccc(C(=O)N2C[C@@H]3CCN(c4cnccn4)C[C@@H]3C2)n1,-2.86
18,CCCc1ccc(CN2CCN(C(=O)CC(C)C)[C@@H]3CS(=O)(=O)C[C@@H]32)o1,-12.9
19,Cc1ccc(C(=O)N2C[C@@H](OCC3CCOCC3)[C@H]3OCCC[C@H]32)o1,-4.11
20,O=C(OCC1CCCN(C(=O)c2ccccc2)C1)c1cscn1 (centres undefined),10.2
21,CC(C)C(=O)N1CC[C@@H]2[C@H](CC1)N(Cc1cccnc1)CCS2(=O)=O,-7.83
22,O=C(c1cnccn1)N1CCN2C[C@H](Oc3cccc(F)c3)C[C@H]2C1,-42.7

row,Structure (SMILES),Percent Effect [%]
1,Cc1ccc(C)c(OC2CCN(C(=O)NCC(=O)N3CCCC3)CC2)c1,-7.72
2,CC1(NC(=O)Cc2csc(NC(=O)c3ccccc3)n2)CCS(=O)(=O)C1 (centres undefined),51.1
3,CC(CNS(=O)(=O)CCCC#N)c1ccsc1 (centres undefined),-31.9
4,Cc1nc(-c2ccc(Cl)s2)sc1C(=O)NCCCC(N)=O,54.9
5,CC(=O)N1CCO[C@@H]2CN(C(=O)NCc3ccccc3)CC[C@@H]2C1,-30.5
6,c1csc(-c2noc(CCCN3CCCC3Cn3cncn3)n2)c1 (centres undefined),111
7,O=C(CSc1nccc(-c2ccc3c(c2)OCO3)n1)N1CCOCC1,26.7
8,COC(=O)C(C)(C)NC(=O)c1cnc(C(C)(C)C)s1,-10.1
9,Cn1cccc1C(=O)N1C[C@H]2CC[C@@H]1CN(Cc1cscn1)C2,-21.5
10,N#Cc1ccc(C(=O)O)nc1/C=C/c1cccc(Br)c1,-10.3
11,Cc1nc(CN2C[C@@H]3CN(C(=O)c4ccco4)C[C@@H]3C2=O)cs1,-4.47
12,CC(O)CN1CCC(CNCc2c[nH]nc2C(C)(C)C)CC1 (centres undefined),110
13,CO[C@@H]1CCN(S(=O)(=O)N(C)C)[C@@H]2CN(Cc3ccncc3)C[C@@H]21,-11
14,Fc1ccccc1Cc1noc(CN2CC[C@@H]3CCCC[C@H]3C2)n1,-29.1
15,Cc1ccc2cc(CNCCCN3CCOCC3)c(=O)[nH]c2c1C,62.3
16,COc1ncccc1CN1C[C@H]2CCN(C(C)C)C[C@H]2C1,8.32
17,CNC(=O)[C@H]1C[C@@H]2CN(C(=O)c3ccccn3)C[C@@H]2N1S(C)(=O)=O,-6.49
18,COCCN(C)C[C@@H]1CCC[C@@H]2CN(c3ncccn3)C[C@@H]21,-50.6
19,Cc1oc(-c2nc(C#N)c(NC3CC3)o2)cc1S(=O)(=O)N1CCCC1,-2.87
20,CN(C(=O)c1ccc(-n2ncc(C#N)c2N)cc1)C1CCCC1,-1.63
21,O=C(O)[C@]12CCCN(Cc3ccccn3)[C@@H]1CCN(c1cnccn1)C2,95.4
22,CSCc1ccc(N2CCC(C(O)Cc3ccccc3)CC2)nc1 (centres undefined),101

row,Structure (SMILES),Percent Effect [%]
1,NC(=O)N1CC[C@@H]2O[C@H](COCC(=O)N3CCCC3)CC[C@@H]21,9.98
2,COc1ccc(NC(C)C(=O)N2CCN(c3ccccc3)CC2)cn1 (centres undefined),31.4
3,CNc1ncc(CN(C)C(=O)c2cccc(Cn3cccn3)c2)cn1,118
4,CCn1nnc(NCc2ccc(-c3ccc(Br)cc3)o2)n1,31.1
5,Cc1nc(CNC(=O)NC(C)c2ccc3c(c2)OCCCO3)cs1 (centres undefined),-3.62
6,O=C([C@H]1CC[C@@H]2[C@@H](CCN2C2CCOCC2)O1)N1CCOCC1,5.19
7,Cc1cccc(CN2C[C@@H](NC(=O)C3CCC3)[C@H]3COC[C@H]32)n1,-33.3
8,c1cncc(CN2CCN3C[C@H](Oc4cncnc4)C[C@H]3C2)c1,0.84
9,CN(C)C[C@H]1OC[C@@H]2CCN(C(=O)c3ccc[nH]3)C[C@@H]21,11.4
10,CNC(=O)N1C[C@H]2CC[C@@]3(N=C(c4ccccc4)NC3=O)[C@H]2C1,-17.2
11,O=S(=O)(c1c(N2CCCCC2)ccc2nonc12)N1CCCCC1,51.7
12,CC(C)N1CCO[C@H]2CN(C(=O)c3ccsc3)C[C@H]21,-16
13,O=S(=O)(c1c(N2CCCC2)ccc2nonc12)N1CCCC1,32.4
14,CC(C)CN1C[C@@H]2C(=O)N(C)C3(CCN(C(=O)C(C)C)CC3)[C@@H]2C1,-25.7
15,CN(C)c1ccc(C(=O)N2CCN(C(=O)N3CCCCC3)CC2)nn1,65.3
16,CN(C)C[C@H]1C[C@@H](CO)CN(C(=O)c2cc(=O)[nH]c3cc(F)ccc23)C1,-20
17,Cn1cc(CN2C[C@@H]3COC[C@@H](C(=O)N4CCCCO4)[C@@H]3C2)cn1,-30.5
18,CCOc1cc(C)ccc1NS(=O)(=O)c1cc(C)c(C(=O)O)s1,-26.3
19,CC(C)c1cc(N2CCC[C@H](N)C2)n2nccc2n1,-7.75
20,CC(C)Nc1nc2c(cc1C(=O)N(C)C)CCNCC2,0.822
21,Cn1cc(CN2C[C@H]3CCN(C(=O)c4cscn4)C[C@H]3C2)cn1,-3.8
